# Shown are actives, neighbours in structure and some others; about 0.43% of the full set was active somewhere.
# GAA glycogen = alters human alpha-glucosidase cleavage of glycogen; 0.38% of 300,000 active; AID 2100; recombinant GAA, glycogen substrate, Amplex Red glucose oxidase fluorescence; Potency, µM (series often up to 76.4 µM), for the others: at the highest dose activity change, negative = inhibition, actives largely listed as inhibitors;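 further: potency means the concentration at half of the fitted maximal effect; 0% = full enzyme reaction and -100% = no-enzyme basal signal; the screen sought inhibitors and activators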
#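 qHTS, 1536-well; enzyme 4 nM final; cpd up to 77 uM; substrate bovine liver glycogen 30 ug; 50 mM citrate/phosphate pH 5.0, 0.01% Tween-20; 37 C, 40 min; Amplex Red detection 45 min RT; Hill fit → AC50.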
# GLA spleen mod = inhibitors or activators of human alpha-galactosidase in spleen homogenate. P06280. human spleen homogenate, 4MU-alpha-Gal fluorescence, 40 min. Potency, µM (titrated, usually from 80 µM), for inactives: at the top dose activity change, negative = inhibition, hits mostly inhibitors. 0.008% of 240,000 active. AID 2107;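 further: potency means the concentration at half of the fitted maximal effect; 0% = enzyme with vehicle and -100% = no enzyme basal signal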
# Target sequence (P06280 32-429 limits assumed): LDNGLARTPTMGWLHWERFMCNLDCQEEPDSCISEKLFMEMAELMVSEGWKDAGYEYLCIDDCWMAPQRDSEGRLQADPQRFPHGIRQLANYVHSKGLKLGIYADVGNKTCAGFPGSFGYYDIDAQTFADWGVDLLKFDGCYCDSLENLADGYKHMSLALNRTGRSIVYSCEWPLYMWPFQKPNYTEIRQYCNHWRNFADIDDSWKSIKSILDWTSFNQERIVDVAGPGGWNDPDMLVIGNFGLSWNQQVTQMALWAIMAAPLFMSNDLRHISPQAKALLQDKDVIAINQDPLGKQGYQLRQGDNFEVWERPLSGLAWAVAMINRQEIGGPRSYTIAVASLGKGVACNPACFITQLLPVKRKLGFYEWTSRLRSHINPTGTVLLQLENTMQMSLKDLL
#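 Fluorogenic readout (Ex 365/Em 440 nm) of 4-methylumbelliferone released from 1 mM 4-MU-alpha-galactoside by spleen homogenate, 40 min at 37C, pH 5.0. Data normalized to no-enzyme and enzyme controls; Hill-equation AC50 from compound titrations.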
# N370S GC = inhibitors or activators of N370S glucocerebrosidase for Gaucher disease; N370S GC spleen homogenate, 4MU-glucoside fluorescence; Potency, µM (top dose mostly 59.4 µM), for the others: at the highest dose activity change, negative = inhibition, actives largely listed as inhibitors; 0.092% of 330,000 active; AID 2101;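 further: potency means the concentration at half of the fitted maximal effect; 0% = full enzyme activity and -100% = no enzyme basal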
# GAA inh = blocks human lysosomal alpha-glucosidase; purified human GAA, 4-MU-alpha-glucoside fluorescence; P10253; 0.005% of 200,000 active; Potency, µM (doses to about 76.9 µM), inactives show top-dose activity change, negative = inhibition, most hits filed as inhibitors;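 further: potency means the concentration at half of the fitted maximal effect; plate controls were uninhibited enzyme wells for no effect and no-enzyme background for full effect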
#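 Activity normalized between no-enzyme (basal) and enzyme-only wells. Conditions: 4 nM human enzyme, 400 uM fluorogenic substrate, citrate/phosphate pH 5.0 with Tween-20, 20 min room temperature, compounds up to 77 uM.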
# GLA inh pH 4.5 = inhibitors of human alpha-galactosidase A at pH 4.5. P06280. 230,000 tested, under 10 active. AID 1467. activity change, negative = inhibition, % at 105 µM. purified enzyme, 4-MU-alpha-Gal fluorescence, pH 4.5;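 further: 0% = full activity with enzyme and -100% = basal without enzyme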
# GAA spleen mod = inhibitors or activators of human alpha-glucosidase in spleen homogenate. P10253. human spleen homogenate, 4-MU-alpha-glucoside fluorescence. Potency, µM (top dose mostly 79.9 µM), without a hit: at the highest dose activity change, negative = inhibition, actives largely listed as inhibitors. 0.006% of 240,000 active;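 further: potency means the concentration at half of the fitted maximal effect; 0% = enzyme with vehicle and -100% = no enzyme basal signal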
#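 Enzyme source: human spleen homogenate, 1 ug/well. Buffer 50 mM citric acid/K phosphate pH 5.0, 0.01% Tween-20. 4-MU-alpha-glucoside 1 mM; 37 C x 40 min; NaOH/glycine stop; fluorescence.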
# Starred values were filed as active, the others as inactive; ? = inconclusive; / = no result shown; [ ] = remark or other dose. The call rests on the fitted dose curve; in most records, active means well fitted curve in the direction sought with a large enough effect; inconclusive means small, poorly fitted or top-dose-only effect, or another doubt; inactive means no such curve, though single readings can be large; an effect the other way counts as inactive or inconclusive.
SMILES,GAA glycogen,GLA spleen mod,N370S GC,GAA inh,GLA inh pH 4.5,GAA spleen mod
Fc1cccc(/C=N/Nc2nccnc2Cl)c1,-10%[76.3 µM],/,-1%,/,/,/
CCN(CC)c1cccc(OC2=NS(=O)(=O)c3ccccc32)c1,28µM*,-3%,-11%,-5%,-49,-4%
OC1CCN(C(=S)Nc2ccc(Nc3ccccc3)cc2)CC1,4µM*,2%,-1%,8%,-2,5%
O=C1CC(N2CCN(c3ccccc3O)CC2)C(=O)N1Cc1ccccc1 (configuration not stated),3.1µM*,-4%,9%,-2%,0,-4%
Oc1ccc(NC(=S)Nc2ccc(F)cc2)cc1,11µM*,/,-18%,/,/,/
COc1ccccc1N(C(=O)CCl)c1cn(C(C)=O)c2ccccc12,-2%,-8%,5%,/,-5,-3%
O=C(O)c1cc2c(ccc3ccccc32)o1,28%,40µM*,?,-2%,6,-12%
COc1ccccc1CNc1nc(-c2ccc3c(c2)OCO3)nc2ccccc12,/,-5%,16µM*,/,/,3%
Nc1[nH]ncc1-c1ccc(Cl)cc1,-18%,15%,-2%,-8%,1,/
COc1ccccc1CNC(=O)c1ccc(CS(=O)(=O)c2ccccc2OC)o1,4%,5%,4%,-3%,-2,8%
CCOc1ccc(-c2cnc(NCc3ccc(C(F)(F)F)cc3)n2C)cc1,32µM*,/,/,/,/,/
CCOC(=O)CNCCC(=O)c1ccc(Br)cc1,2%,-5%,18%,6%,-1,-7%
CCOC(=O)C1CCN(C(=O)COC(=O)c2nc3nc(C)cc(C)n3n2)CC1,/,/,-6%,/,/,/
CS(=O)(=O)c1ccc2c(c1)sc1nc(=O)c(/C=C3/C=CC(=O)C(O)=C3)c(N)n12,8.9µM*,-6%,-14%,?,-21,-12%
C(=N\Nc1nc2ccccc2[nH]1)/c1cccc2cccnc12,35µM*,0%,-29%,-13%,2,-6%
CCOc1ccc(Nc2nc(Cc3nnc(SCC(=O)NCC4CCCO4)n3C)cs2)cc1 (configuration not stated),11µM*,-7%,4%,-3%,8,-8%
Cc1cccc(CN2C(=O)c3ccccc3Sc3ccc(C(=O)NCCN4CCOCC4)cc32)c1,-8%,0%,14µM*,-7%,-16,1%
O=C(Nc1ccc(Cl)cn1)c1ccc(Oc2ccccc2)cc1,18%[76.3 µM],/,5%,/,/,/
C=CCn1c2ccccc2c2nnc(SCC(N)=O)nc21,-14%,/,-14%,/,/,/
CC(OC(=O)c1ccc(=O)n(Cc2ccccc2)n1)C(=O)Nc1cccc(Cl)c1 (configuration not stated),/,/,-1%,/,/,/
Cc1ccc(OCCn2cc(C(=S)N3CCCC3)c3ccccc32)cc1C,-3%,-2%,13%,1%,3,-19%
Cc1cccc(NC(=S)NNC(=O)c2nn(C)cc2Cl)c1,?,7%,10%,-9%,1,-2%
CN(C)c1nc(NCc2ccccc2)nc(N/N=C/c2ccc(Br)cc2)n1,18%,-1%,-16%,15%,1,2%
COc1cc(/C=C(\C#N)C(=O)N2CCCCC2)ccc1O,-2%[76.3 µM],/,?,/,/,/
CC1(C)C(c2ccco2)=[N+]([O-])C2(CCCCC2=O)N1O (configuration not stated),-13%,5%,3%,-7%,-4,7%
SMILES,GAA glycogen,GLA spleen mod,N370S GC,GAA inh,GLA inh pH 4.5,GAA spleen mod
CCN1C(=O)c2ccccc2Sc2ccc(C(=O)NCCCN3CCOCC3)cc21,-11%,7%,-9%,1%,8[21.1 µM],0%
Cc1ccc(CN2C(=O)c3ccccc3C2C(=O)NC2CCCCCC2)cc1 (configuration not stated),6%[76.3 µM],/,/,/,/,/
COc1ccc2nc(NNC(=O)COc3ccccc3)sc2c1,5µM*,4%,22%,-1%,7,2%
COCCCNC(=S)NCCc1ccc(F)cc1,2%,5%,1%,1%,-9,6%
Cc1ccnc2nc(C(=O)Nc3nc(-c4ccccn4)cs3)nn12,-3%,1%,-5%,1%,3,-4%
CC(C)OCCCn1c(=O)c2ccccc2n2c(CCC(=O)N3CCN(c4ccccn4)CC3)nnc12,-1%[76.3 µM],/,20µM*,/,/,/
Nc1cc(Cl)c(N)cc1Cl,28µM*,-1%,2%,-7%,9,2%
CCOC(=O)c1[nH]c2cc(OC)c(OC)cc2c1N,28µM*,6%,0%,-1%,0,7%
N=C1C=CC(=C(c2ccc(N)cc2)c2ccc(N)cc2)C=C1,/,4%,3.5µM*,/,/,8%
CCCCC(=O)NNC(=S)NC(=O)c1ccc(C)cc1,-29%,2%,-10%,?,8,-12%
Nc1nc(-c2cccs2)c(NC(=O)c2ccccc2)s1,20µM*,-2%,-14%,-5%,-6,9%
COc1ccccc1CNc1nc(-c2ccc(N(C)C)cc2)nc2ccccc12,/,11%,-17%,/,-5,1%
Cc1ccc(N/C=C/C(=O)C(C)(C)C)c(O)c1,40µM*,-2%,4%,0%,-5,-6%
CC1CCC(NC(=O)Nc2cccs2)CC1 (configuration not stated),16µM*,0%,2%,-8%,1,-7%
Cc1ccc2[nH]c(=O)c(-c3nc4cc(C)ccn4c3NCc3ccco3)cc2c1,9.9µM*,-2%,-11%,?,-11,6%
c1ccc(CNc2nc(-c3ccoc3)nc3ccccc23)cc1,/,-2%,?,/,/,2%
Cc1cc([N+](=O)[O-])nn1CC(=O)Nc1cnc2ccccc2c1,1%,0%,-15%,-11%,0,2%
COC1=C/C(=C/c2c(N)n3c(nc2=O)sc2cc(S(C)(=O)=O)ccc23)C=CC1=O,2%,-6%,-15%,/,-14,-2%
Nc1ccccc1Nc1nc2ccccc2[nH]1,20µM*,/,2%,/,/,/
CCn1cnc2cc(NCc3cccc(OC)c3O)ccc21,16µM*,-8%,17%,1%,1,-5%
[O-]/[N+](=C\c1ccccc1)[C@@H]1CCCC[C@@H]1/[N+]([O-])=C/c1ccccc1,40µM*,6%,-1%,7%,-9,2%
